A number with no mark means an inactive call.
target: T1, USP38 (UniProt Q8NB14); assay: log2 ratio of Biotin-Ahx-Ub-VS probe labelling (fragment/DMSO); higher = less target engagement (more negative = stronger competition), active = hit call of the paper (q ≤ 0.05, log2 ratio ≤ -1); conditions: compound concentration: 200 uM; treatment time: 3 h
T1 sequence (whole entry): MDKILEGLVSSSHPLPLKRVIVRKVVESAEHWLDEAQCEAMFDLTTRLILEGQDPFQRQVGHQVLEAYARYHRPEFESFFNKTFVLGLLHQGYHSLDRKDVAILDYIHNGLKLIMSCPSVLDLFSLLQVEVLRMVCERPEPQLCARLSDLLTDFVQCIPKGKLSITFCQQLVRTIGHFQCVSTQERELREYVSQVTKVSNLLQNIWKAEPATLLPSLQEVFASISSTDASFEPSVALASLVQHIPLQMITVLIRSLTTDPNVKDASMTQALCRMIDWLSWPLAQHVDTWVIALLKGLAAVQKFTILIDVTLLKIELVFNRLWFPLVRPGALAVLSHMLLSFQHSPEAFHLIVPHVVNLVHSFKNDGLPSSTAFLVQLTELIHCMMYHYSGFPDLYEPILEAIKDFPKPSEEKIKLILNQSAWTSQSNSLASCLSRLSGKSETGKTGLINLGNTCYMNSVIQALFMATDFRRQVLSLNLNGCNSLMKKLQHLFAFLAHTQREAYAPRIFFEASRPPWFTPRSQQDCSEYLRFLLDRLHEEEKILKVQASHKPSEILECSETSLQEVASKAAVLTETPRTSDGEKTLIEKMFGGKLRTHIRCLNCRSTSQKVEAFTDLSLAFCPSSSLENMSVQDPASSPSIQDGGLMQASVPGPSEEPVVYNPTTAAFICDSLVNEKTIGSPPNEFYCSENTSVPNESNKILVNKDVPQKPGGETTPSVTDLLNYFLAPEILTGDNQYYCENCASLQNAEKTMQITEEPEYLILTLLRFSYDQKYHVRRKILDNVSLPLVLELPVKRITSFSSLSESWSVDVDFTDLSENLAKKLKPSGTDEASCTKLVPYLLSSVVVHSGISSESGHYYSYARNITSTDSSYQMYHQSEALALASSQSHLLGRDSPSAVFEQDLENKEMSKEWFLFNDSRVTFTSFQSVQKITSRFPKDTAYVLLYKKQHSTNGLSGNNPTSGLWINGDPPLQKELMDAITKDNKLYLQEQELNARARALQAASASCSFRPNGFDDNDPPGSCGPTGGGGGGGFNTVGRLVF
Method: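 Competitive ABPP in HEK293T cell lysate. Lysates were treated with each chloroacetamide fragment at 200 µM for 3 h, then with Biotin-Ahx-Ub-VS (0.5 µM, 1 h), NeutrAvidin-enriched and analysed by diaPASEF LC-MS/MS. Protein LFQ was median-normalised; average log2 ratio is fragment/DMSO from an unpaired t-test (n=3 treated, n=44 DMSO). Hits: q ≤ 0.05, log2 ratio ≤ -1, unique peptides ≥ 2.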

Point of comparison: `O=C(CCl)N1CCCC1=O`, “log2 ratio of Biotin-Ahx-Ub-VS probe labelling” value -0.1. Against it:
- Cc1ncsc1CNC(=O)CCl.Cl — higher, 0.147
- CC1CCCCC1NC(=O)CCl (centres undefined) — within 0.2 log units, -0.0227
- Cc1cccc(NC(=O)CCl)c1 — within 0.2 log units, -0.146
- CN(C(=O)CCl)C1CCCCC1 — within 0.2 log units, 0.0172
- O=C(CCl)NCc1ccco1 — within 0.2 log units, -0.144
- O=C(CCl)NCC1CCC1 — within 0.2 log units, 0.000742
- O=C(CCl)NC(C1CC1)C1CC1 — within 0.2 log units, -0.124
- Cc1cc(NC(=O)CCl)no1 — within 0.2 log units, -0.139
- CC1CN(C(=O)CCl)CC(C)O1 (centres undefined) — within 0.2 log units, -0.205
- O=C(CCl)N1CCCCCCC1 — within 0.2 log units, -0.0744
- Cc1nnc(NC(=O)CCl)s1 — lower, -0.33
- O=C(CCl)NCC1CCCO1 (centres undefined) — within 0.2 log units, -0.00745
- Cc1nc(NC(=O)CCl)sc1C — within 0.2 log units, -0.00435
- N#CC1(NC(=O)CCl)CCCC1 — within 0.2 log units, -0.0299
- O=C(CCl)Nc1cccc(Cl)c1 — lower, -0.568
- CC(NC(=O)CCl)c1cccs1 (centres undefined) — within 0.2 log units, -0.0174
- CC(C)CN(C(=O)CCl)C1CC1 — within 0.2 log units, 0.00725
- CC1CCCCN1C(=O)CCl (centres undefined) — within 0.2 log units, -0.196
